Screening data (PubChem)
VDR inh – Inhibitors of the vitamin D receptor (VDR): qHTS; Vitamin D3 receptor (Homo sapiens), P11473; 400,000 tested, 0.93% active; AID 504847, 2011; Potency, µM, for the others: max response, negative = inhibition, actives largely listed as inhibitors; VDR-SRC2-3 peptide fluorescence polarization, 2 h
Target sequence (P11473 whole entry, looked up): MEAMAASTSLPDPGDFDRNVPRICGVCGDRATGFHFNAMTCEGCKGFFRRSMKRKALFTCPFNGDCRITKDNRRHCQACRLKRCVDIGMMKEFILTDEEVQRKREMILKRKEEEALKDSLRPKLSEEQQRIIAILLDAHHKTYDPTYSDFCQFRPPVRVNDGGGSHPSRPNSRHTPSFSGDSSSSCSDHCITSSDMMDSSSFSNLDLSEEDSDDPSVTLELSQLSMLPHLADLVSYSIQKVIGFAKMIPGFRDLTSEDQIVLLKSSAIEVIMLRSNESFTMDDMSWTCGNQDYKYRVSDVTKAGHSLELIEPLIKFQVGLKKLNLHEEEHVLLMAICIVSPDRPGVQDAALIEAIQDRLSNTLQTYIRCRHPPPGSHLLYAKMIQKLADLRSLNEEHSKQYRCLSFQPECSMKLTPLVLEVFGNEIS
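Signal is fluorescence polarization, reporting how far test compounds block the interaction of VDR with the SRC2-3 coregulator peptide after a 2 h room-temperature incubation.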
TDP1 block – qHTS Assay for Inhibitors of Tyrosyl-DNA Phosphodiesterase (TDP1). Tyrosyl-DNA phosphodiesterase 1 (Homo sapiens), Q9NUW8. recombinant TDP1, AlphaScreen DNA substrate cleavage. Potency, µM (series often up to 130 µM), for the others: top-dose activity change, negative = inhibition, hits mostly inhibitors. 350,000 tested, 0.28% active; further: nearly all actives have a fitted effect of over 40% in size
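Here, a 5' biotin and 3' phosphotyrosine-FITC DNA oligonucleotide reports Tdp1 activity: intact substrate bridges AlphaScreen beads, while cleavage leaves a 3' phosphate and drops signal. All incubations at room temperature.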
GCN5L2 inh – qHTS Assay for Inhibitors of GCN5L2; 390,000 tested, 0.21% active; GCN5L2 HAT assay, ThioGlo1 CoA-SH fluorescence; Histone acetyltransferase KAT2A (Homo sapiens), Q92830; Potency, µM (doses to about 58.9 µM), without a hit: at the top dose activity change, negative = inhibition, hits mostly inhibitors
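qHTS, 1536-well. 20nM enzyme, pH 7.5 HEPES/EDTA/Tween-20 buffer; 15 min compound preinc., RT. Start: 75uM H3(1-25), 70uM AcCoA, 50uM ThioGlo1. Read Ex340/Em540 at t=0 (autofluorescence flag) and t=20 min.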
TDP1 cell CPT – qHTS for Inhibitors of human tyrosyl-DNA phosphodiesterase 1 (TDP1): qHTS in cells in presence of CPT; chicken DT40 Tdp1-/-;hTDP1 cells + 20 nM CPT, ATP luminescence, 48 h; Potency, µM (doses to about 46.2 µM), for inactives: at the top dose activity change, negative = growth inhibition, most hits filed as inhibitors; 420,000 tested, 12% active; further: nearly all actives have a fitted effect of over 55% in size
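Chicken DT40 Tdp1-/- cells stably complemented with human TDP1 were seeded at 400 cells/well in medium containing 20 nM camptothecin, exposed to pin-transferred compounds, and grown at 37 °C for at least 48 hr. Viability was read as ATP luminescence.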
DT40 TDP1 no CPT – qHTS for Inhibitors of human tyrosyl-DNA phosphodiesterase 1 (TDP1): qHTS in cells in absence of CPT; DT40 Tdp1-/- hTDP1 cells, no CPT, ATP luminescence, 48 h; Potency, µM (highest dose often 46.2 µM), inactives show at the top dose activity change, negative = growth inhibition, usual class: inhibitors; 420,000 tested, 15% active; further: nearly all actives have a fitted effect of over 55% in size
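No-CPT arm: Tdp1-/-;hTDP1 DT40 cells (400/well) plus compounds, incubated ≥48 hr at 37 °C. Readout CellTiter-Glo luminescence.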
PLK1 PBD block – qHTS for Inhibitors of PLK1-PDB (polo-like kinase 1 - polo-box domain): Primary Screen | Serine/threonine-protein kinase PLK1 (Homo sapiens), P53350 | Plk1 PBD binding of FITC phosphopeptide, fluorescence polarization | Potency, µM, inactives show max response, negative = inhibition, most hits filed as inhibitors | 360,000 tested, 2.8% active | AID 720504, 2013; further: series mostly up to about 57 µM; nearly all actives have a fitted effect of over 65% in size
Starred values were filed as active, the others as inactive; ! = not confirmed by another sample. Rows were chosen to be rich in hits. Some 18% of all compounds tested hit in one or more screens of this group. The call rests on the fitted dose curve; in most records, active means well fitted curve in the direction sought with a large enough effect; inconclusive means small, poorly fitted or top-dose-only effect, or another doubt; inactive means no such curve, though single readings can be large; an effect the other way counts as inactive or inconclusive. On the % scale 0 is the no-effect control and ±100 the full control effect; potency means the concentration at half of the fitted maximal effect.

How did COc1ccccc1NC(=O)c1cc(S(=O)(=O)N2CCCCCC2)ccc1F do in these assays?
VDR inh: 15.0%; TDP1 block: 2.4%; GCN5L2 inh: -3.4%; TDP1 cell CPT: inconclusive; DT40 TDP1 no CPT: inconclusive; PLK1 PBD block: 0.0%

Results for O=C(Nc1cc(S(=O)(=O)N2CCOCC2)ccc1N1CCCCC1)c1ccccc1 ?
VDR inh: -11.5%; TDP1 block: 2.6%; GCN5L2 inh: -6.0%; TDP1 cell CPT: inconclusive; DT40 TDP1 no CPT: 20.6µM*; PLK1 PBD block: 3.3%

How did O=C(NCCN1CCN(c2ccccc2)CC1)Nc1ccc(Cl)cc1 do in these assays?
VDR inh: -12.7%; GCN5L2 inh: 0.8%; TDP1 cell CPT: -4.6%; DT40 TDP1 no CPT: -25.5%; PLK1 PBD block: 4.4%

How did N#C/C(=C\c1cccn1-c1ccccc1)C(=O)NC1CCCCC1 do in these assays?
VDR inh: -25.2%; TDP1 block: 5.4%; GCN5L2 inh: -16.0%; TDP1 cell CPT: inconclusive; DT40 TDP1 no CPT: inconclusive; PLK1 PBD block: -6.8%

What do the screens show for `CCc1cc2c(=O)c(-c3cnn(-c4ccccc4)c3)c(C(F)(F)F)oc2c(CN(C)C)c1O`?
VDR inh: -2.1%; TDP1 block: 3.0%; GCN5L2 inh: 27.5%; TDP1 cell CPT: -7.3%; DT40 TDP1 no CPT: 3.8%; PLK1 PBD block: -4.4%

Results for C=CCN(CC=C)C(=S)NC(=O)c1ccc(OC)c(Br)c1 ?
VDR inh: -13.0%; TDP1 block: 5.9%; GCN5L2 inh: -1.8%; TDP1 cell CPT: 11.6µM*; DT40 TDP1 no CPT: 5.8µM*; PLK1 PBD block: -8.3%

Results for O=C(NCc1cccc(Br)c1)C1CC2Cn3c(nc4ccccc43)C2N1Cc1ccccc1 (centres undefined) ?
VDR inh: 3.9%; TDP1 cell CPT: 18.4µM*; DT40 TDP1 no CPT: 18.4µM*; PLK1 PBD block: 0.6%

Results for COc1ccc2oc(=O)c(C(=O)N3CCN(C(=O)c4ccco4)CC3)cc2c1 ?
VDR inh: -13.4%; TDP1 block: 0.1%; GCN5L2 inh: -14.4%; TDP1 cell CPT: -11.7%; DT40 TDP1 no CPT: -28.9%; PLK1 PBD block: 29.9µM*

What do the screens show for `Cc1cc(C)c(NC(=O)Cc2ccc(-n3c(C)nc4cccnc43)cc2)c(C)c1`?
VDR inh: 0.2%; TDP1 block: -5.6%; GCN5L2 inh: -0.2%; TDP1 cell CPT: 18.4µM*; DT40 TDP1 no CPT: 20.6µM*

Results for Oc1ccc(C[C@H]2CNC(=S)N2CC2CCCN2C[C@H](Cc2ccc(O)cc2)N2C[C@H](Cc3ccccc3)N(CC3CCCCCC3)C2=S)cc1 (some centres undefined) ?
VDR inh: -4.0%; TDP1 cell CPT: 10.3µM*; DT40 TDP1 no CPT: 4.11µM*; PLK1 PBD block: -9.0%

What do the screens show for `COc1ccc(NC(=O)N2CC[C@@]3(CCCN(C(=O)c4cccn4C)C3)C2)cc1`?
VDR inh: -1.5%; GCN5L2 inh: 2.0%; TDP1 cell CPT: 1.4%; DT40 TDP1 no CPT: -10.3%
